In PubChem BioAssay AID1851 (National Center for Advancing Translational Sciences (NCATS), 2009):
Where “and” joins values, the source holds several entries; their conditions need not be identical. Equal values may be shown once. Among all 16,000 compounds or so, about 2,600 (16%) were called active. Not shown: some 20% with an inconclusive outcome. Calls come from the whole dose curve; as a rule, active = well fitted curve in the direction sought with a large enough effect; inconclusive = small, poorly fitted or top-dose-only effect, or effect the other way; inactive = no such curve, though single readings can be large or run the other way. These entries were drawn from the full list.
% is set by controls: 0 for no effect and ±100 for the full control effect.

Each compound was assayed against Cytochrome P450 2D6 (Homo sapiens) (UniProt P10635) (assay: Cytochrome panel assay with activity outcomes). Settings: recombinant CYP, pro-luciferin dealkylation, luminescence, p450-cyp2d6; series mostly up to 57.1 µM.
Sequence of Cytochrome P450 2D6 (Homo sapiens) (P10635 whole entry, looked up): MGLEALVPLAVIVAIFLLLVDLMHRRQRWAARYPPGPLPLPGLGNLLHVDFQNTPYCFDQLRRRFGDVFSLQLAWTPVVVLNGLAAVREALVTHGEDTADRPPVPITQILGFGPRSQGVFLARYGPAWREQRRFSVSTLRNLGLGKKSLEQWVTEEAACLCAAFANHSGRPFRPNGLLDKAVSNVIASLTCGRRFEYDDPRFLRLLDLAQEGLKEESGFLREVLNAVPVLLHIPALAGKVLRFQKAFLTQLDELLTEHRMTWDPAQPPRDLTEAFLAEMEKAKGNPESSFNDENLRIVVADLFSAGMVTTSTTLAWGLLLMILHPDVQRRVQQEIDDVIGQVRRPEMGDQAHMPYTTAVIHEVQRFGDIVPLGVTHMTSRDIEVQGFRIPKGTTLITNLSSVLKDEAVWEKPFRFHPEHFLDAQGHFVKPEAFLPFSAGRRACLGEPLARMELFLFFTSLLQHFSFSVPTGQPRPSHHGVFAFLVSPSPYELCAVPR
For `CN1CCN(c2ncc3nc(-c4cc(F)cc(F)c4)c(=O)n(CCC#N)c3n2)CC1`, the AC50 was “inactive”.
`NCCS(=O)O` was tested, and the AC50 was “inactive”.
In the case of `CCN1CCc2nc(NC(=O)c3ccc4c(c3)OCCO4)sc2C1`, the AC50 is reported as “inactive”.
With `C/C(=C(/CCO)SSC[C@@H]1CCCO1)N(C=O)Cc1cnc(C)nc1N` the AC50 was “inactive”.
In the case of `CCCCn1c(SCC(N)=O)nc2ccc(N3CCOCC3)cc2c1=O`, the AC50 is reported as “inactive”.
For `C[C@@H](Cc1cccc(C(F)(F)F)c1)NCCOC(=O)c1ccccc1`, the AC50 was 0.0158 µM (active).
`Cc1cccc(NC(=O)c2cc(=O)c3ccccc3o2)n1` was tested, and the AC50 was “inactive”.
With `CNc1nc(C)cc(C)c1S(=O)(=O)c1ccc(Cl)cc1` the AC50 was “inactive”.
With `CCC(=O)N1CCN(C(=O)c2ccccc2)CC1` the AC50 was “inactive”.
`COc1ccc2c(c1)Cc1sc(NC(=O)c3ccco3)nc1-2` was tested, and the AC50 was “inactive”.
With `COc1ccccc1NC(=O)c1cnc2n(c1=O)CCS2` the AC50 was “inactive”.
With `Cc1cc(Cl)nc(NC(=O)CSc2ccc(Cl)cc2)n1` the activity, negative = inhibition was 18.7% [at 11.4 µM] (inactive).
For `O=C(Cc1ccc(Br)cc1)OCC(=O)c1ccc2c(c1)OCCO2`, the AC50 was “inactive”.
For `Cl/C(=C\n1cncn1)c1ccc(Cl)cc1Cl`, the AC50 was “inactive”.
`CC1(C)Oc2ccc(NC(=O)c3ccco3)cc2O1` was tested, and the AC50 was “inactive”.
`CC1CCN(CC[C@@H]2CCCN2S(=O)(=O)c2cccc(O)c2)CC1` was tested, and the AC50 was 15.8 µM (active).
For `Cc1ccc2[nH]c3c(N4CCc5ccccc5C4)ncnc3c2c1`, the AC50 was 0.708 µM (active).
For `CN[C@@H]1NC(=O)c2ccccc2N1Cc1ccc(F)cc1`, the activity, negative = inhibition was 10.6% [at 11.4 µM] (inactive).
For `Cc1ccccc1OCC(=O)NC(=S)Nc1ccc(N2CCOCC2)c(Cl)c1`, the AC50 was “inactive”.
For `Cc1nc2cnc(N3CCOCC3)nc2n(C)c1=O`, the AC50 was “inactive”.
For `Cc1ccc(-c2[nH]n3c(=O)c4c(nc3c2C)CCCC4)cc1`, the AC50 was 25.1 µM (active).
With `C[N+]1(CCOc2ccc([N+](=O)[O-])cc2)CCOCC1` the AC50 was “inactive”.
With `O=C(Nc1ccc2oc(-c3ccccc3F)nc2c1)c1ccc2c(c1)OCCO2` the AC50 was “inactive”.
With `O=C(O)/C=C\C(=O)Nc1ccccn1` the activity, negative = inhibition was 7.8% [at 11.4 µM] (inactive).
In the case of `NC(=O)Nc1n[nH]c(-c2ccccc2)n1`, the activity, negative = inhibition is reported as 9.86% [at 11.4 µM] (inactive).
With `CCC(CC)C(=O)NCCN1CCN(C(=O)C(CC)CC)CC1` the AC50 was “inactive”.
With `O=C(Nc1ccccc1)N1CC2(CCN(C(=O)c3ccco3)CC2)C1` the AC50 was “inactive”.
With `CCCCn1c(SCc2c(C)noc2C)nc2cc(S(N)(=O)=O)ccc21` the AC50 was “inactive”.
In the case of `CCOC(=O)C1CCCN(C(=O)/C=C/c2cccc([N+](=O)[O-])c2)C1` (stereo not drawn), the AC50 is reported as “inactive”.
In the case of `Cc1cc(NCCO)c2ccccc2n1`, the AC50 is reported as “inactive”.
With `O=C(Oc1ccccc1)N1CCC2(CC1)CN(c1ccccn1)C2` the AC50 was “inactive”.
In the case of `CN(C)C(=O)CSC1c2ccccc2C(=O)N1c1ccccc1` (stereo not drawn), the AC50 is reported as “inactive”.
For `CCN(CCCc1ccccc1)CCCc1ccccc1`, the AC50 was 1 µM (active).
In the case of `Nc1c2c(nc3ccccc13)CCC[C@H]2O`, the AC50 is reported as “inactive”.
With `c1ccc([C@H](CCN2CCCC2)c2ccccn2)cc1` the activity, negative = inhibition was 12% [at 11.4 µM] (inactive).
For `Cc1ccccc1OCC(=O)OC1CCN(C)CC1`, the AC50 was “inactive”.
For `Cn1cc(/C=N/n2cnc3scc(-c4ccccc4)c3c2=O)c2ccccc21`, the AC50 was “inactive”.
In the case of `Cc1ccc(NC(=O)CCSc2nnc3ccccn23)cc1`, the AC50 is reported as “inactive”.
With `CCCCN=c1sc(C(=O)OC)cc(=O)n1CCCC` the AC50 was “inactive”.
In the case of `Cc1c(Br)c([N+](=O)[O-])nn1C(C)C(=O)Nc1nccs1` (stereo not drawn), the AC50 is reported as “inactive”.
With `CNC(=O)/C(C#N)=c1\s/c(=C/C(=O)OC)c(=O)n1-c1ccccc1` the AC50 was “inactive”.
`O=C1[C@H]2[C@H]3[C@H](O)[C@H](O)C/C(=N/OC[C@@H](O)COCc4ccco4)[C@H]3CC[C@@H]2C(=O)N1C1CCCCC1` was tested, and the activity, negative = inhibition was 2.44% [at 11.4 µM] (inactive).
`O=C(Cn1ccc(=O)[nH]c1=O)Nc1ccc(C(=O)O)c(O)c1` was tested, and the activity, negative = inhibition was -2.13% [at 11.4 µM] (inactive).
For `O=C(CSCc1ccccc1)Nc1ccc(S(=O)(=O)N2CCOCC2)cc1`, the AC50 was 6.31 µM (active).
With `CCC(=O)NC(NC(=O)CC)C(Cl)Cl` the AC50 was “inactive”.
With `ON(CCc1ccccn1)Cc1ccccc1` the activity, negative = inhibition was -0.364% [at 11.4 µM] (inactive).
In the case of `CSc1nc(-c2ccc(C)cc2)[nH]c1S(=O)(=O)c1ccccc1`, the AC50 is reported as “inactive”.
With `NC(=O)C[C@H](NC(=O)Cc1ccc(O)cc1O)C(=O)O` the AC50 was “inactive”.
In the case of `CCCN1CNC(=S)N(c2cccc(C)c2C)C1`, the AC50 is reported as “inactive”.
In the case of `CN1C2C=C(N(CCc3c[nH]c4ccccc34)C(=O)c3ccc(Cl)cc3)CC1CC2` (stereo not drawn), the AC50 is reported as 0.398 µM (active).
`COc1ccc(Oc2ncc3nc(-c4cccc(C#N)c4)c(=O)n(Cc4cccc(OC)c4)c3n2)cc1` was tested, and the AC50 was “inactive”.
`CCCC/C=C/C(NC(=O)c1ccc(-c2ccccc2)cc1)c1ccccc1` (stereo not drawn) was tested, and the AC50 was “inactive”.
With `COc1ccc(-c2cc(C(=O)Nc3cnn(Cc4ccccc4C)c3)no2)cc1OC` the AC50 was “inactive”.
`COc1cccc(C2C3(C#N)C(N)=NC(OC)(OC)C23C#N)c1` (stereo not drawn) was tested, and the AC50 was “inactive”.
For `CCC(C)NC(=O)c1cnn2c(C)c3c(nc12)CCCC3` (stereo not drawn), the AC50 was “inactive”.
For `N[C@H](C(=O)O)[C@H](OCc1ccccc1)C(=O)O`, the AC50 was 7.94 µM (active).
For `CCCCCCCCCCCCCCC[C@@H](O)[C@@H](N)CO`, the AC50 was 7.94 µM (active).
With `NS(=O)(=O)c1cc(C(=O)O)cc(N2CCCC2)c1Oc1ccccc1` the AC50 was “inactive”.
With `C(=N\Nc1nc(Nc2ccccc2)nc(N2CCOCC2)n1)/c1c[nH]c2ccccc12` the AC50 was “inactive”.
For `CCCSc1cc(N2CCCC2)nc(-c2ccccc2)n1`, the AC50 was “inactive”.
With `O=C(Oc1ccc2ccccc2c1Br)N1CCCCCC1` the AC50 was “inactive”.
With `Cc1ccc(S(=O)(=O)N[C@H]2COC(=O)[C@@H](C)COC(=O)[C@H](C)NC(=O)C/C=C\[C@H]2C)cc1` the activity, negative = inhibition was -1.17% [at 11.4 µM] (inactive).
For `COc1ccc(-c2noc(C3CCCN(C(=O)c4ccccc4OC)C3)n2)cc1OC` (stereo not drawn), the AC50 was “inactive”.
With `Cc1ccc2cc(CCNC(=O)c3ccc(Br)o3)c(=O)[nH]c2c1` the AC50 was “inactive”.
For `CC(=O)N1CCC(=O)N(C(C)C)c2ccccc21`, the AC50 was 3.16 µM (active).
`N[C@H](C(=O)O)c1cc(O)cc(O)c1` was tested, and the AC50 was “inactive”.
`NS(=O)(=O)c1cc(Cl)c(Cl)c(S(N)(=O)=O)c1` was tested, and the activity, negative = inhibition was -1.87% [at 25.6 µM] (inactive).
For `CC1(C)O[C@H]2[C@@H](O1)[C@@H](On1nnc3ccc(Cl)cc31)O[C@@H]2[C@@H]1COC(C)(C)O1`, the activity, negative = inhibition was -7.25% [at 11.4 µM] (inactive).
With `CO[C@H]1COC(=O)C/C=C\[C@@H](C)COC(=O)[C@@H](CCSC)NC(=O)C/C=C\[C@@H]1C` the activity, negative = inhibition was 14% [at 11.4 µM] (inactive) and 6.2% [at 11.4 µM] (inactive).
`Cc1ccc(CN2CC34C=CC(O3)C(C(=O)NCc3ccc5c(c3)OCO5)C4C2=O)cc1` (stereo not drawn) was tested, and the AC50 was 14.1 µM (active).
With `N=c1sccn1CC(=O)Nc1cccc(Oc2ccccc2)c1` the AC50 was 1 µM (active).
In the case of `CO/N=C/c1ccc(N2CCN(C(=O)c3ccc(Cl)cc3Cl)CC2)c([N+](=O)[O-])c1`, the AC50 is reported as “inactive”.
`CCn1c(SCC(=O)N/N=C/C=C\c2ccccc2[N+](=O)[O-])nnc1-c1ccccc1` was tested, and the AC50 was “inactive”.
In the case of `CCOc1cc(NC(=O)C2CCCCC2)c(OCC)cc1NC(=O)c1ccco1`, the AC50 is reported as “inactive”.
With `CC(C)(C)S(=O)(=O)c1cnc2c(-c3ccc(F)cc3)cnn2c1N` the AC50 was “inactive”.
For `Cc1ccc(NC(=S)N2CCN(CCN3C(=O)c4cccc5cccc(c45)C3=O)CC2)cc1`, the AC50 was “inactive”.
With `Cc1cc(C)cc(-n2nnnc2SCC(=O)Nc2nc(-c3ccc(F)cc3)cs2)c1` the AC50 was “inactive”.
In the case of `CC(C)(C)C(=O)[C@H]1[C@H](c2ccccc2)[C@@]2(N=C(c3ccccc3)OC2=O)C2c3ccccc3C=NN21` (stereo partly drawn), the AC50 is reported as “inactive”.
For `Cc1ccc(S(=O)(=O)CCc2nnc(NC(=O)COc3cccc(C)c3)s2)cc1`, the AC50 was “inactive”.
`COc1ccc(CN2C(=O)CN(C3CCCCCC3)C(=O)C2c2ccc(OC)c(OC)c2)cc1` (stereo not drawn) was tested, and the AC50 was “inactive”.
For `Cc1ccc(C(=O)N2CCN(c3ccc(C(F)(F)F)cn3)CC2)cc1`, the AC50 was “inactive”.
For `O=[N+]([O-])c1ccc(N2CCCC2)cc1N1CCCC1`, the AC50 was “inactive”.
For `COn1c(SCc2ccc(C)cc2C)nc2ccccc2c1=O`, the AC50 was 6.31 µM (active).
For `COC(=O)c1cc(=O)n(C2CC2)c(=NC2CC2)s1`, the AC50 was “inactive”.
With `C[C@@H]1CCN=C(N)S1` the AC50 was “inactive”.
In the case of `Cc1c(C)c2c(c(C)c1O)CC[C@@](C)(C(=O)O)O2`, the AC50 is reported as “inactive”.
For `c1cncc(-c2nccc(NCc3cccs3)n2)c1`, the AC50 was 0.631 µM (active).
In the case of `CNc1cc(-c2ccccc2CN(C)C)ncn1`, the AC50 is reported as 0.631 µM (active).
`CN1CCN(C(=O)c2ccc3c(=O)n4c(nc3c2)CCCCC4)CC1` was tested, and the AC50 was “inactive”.
In the case of `CCOc1ccc(-c2c(=O)n(OCc3ccccn3)c3ccccc3[n+]2[O-])cc1`, the AC50 is reported as “inactive”.
`CC(=O)Nc1cccc(C(=O)OCc2ccc(C(=O)Oc3ccc(Cl)cc3)cc2)c1` was tested, and the AC50 was “inactive”.
For `O=C1NCN(c2ccccc2)C12CCN(CCCC(c1ccc(F)cc1)c1ccc(F)cc1)CC2`, the AC50 was 10 µM (active) and 1.58 µM (active).
In the case of `O=C(c1ccncc1)N1CCC2(CC1)CCN(c1ccccc1)CC2`, the AC50 is reported as “inactive”.
`CC(=O)N1CCC2(CC1)CCN(c1ccc(-c3ccccc3)cc1)CC2` was tested, and the AC50 was “inactive”.
For `COc1cccc(Cn2c(NCc3cccnc3)nc3c2c(=O)n(C)c(=O)n3C)c1`, the AC50 was “inactive”.
With `O=C(COc1ccc2ccccc2c1Br)NNC(=O)Nc1ccccc1` the AC50 was “inactive”.
With `COc1c(/C=N/Nc2nc(N3CCCCC3)nc(N3CCCCC3)n2)cccc1[N+](=O)[O-]` the AC50 was “inactive”.
In the case of `C=CCN1CCc2cc(O)c(O)cc2[C@H](c2ccccc2)C1`, the AC50 is reported as 0.398 µM (active).
`O=C(N/N=C/c1c[nH]c2ccccc12)c1cc(-c2ccc(-c3ccccc3)cc2)n[nH]1` was tested, and the AC50 was “inactive”.
For `Nc1cc(N)nc(SCC(=O)NNC(=O)c2ccc(Cl)cc2)n1`, the AC50 was “inactive”.
In the case of `CCOc1ccc(/C(O)=C2\C(=O)C(=O)N(CCOCCO)C2c2ccccc2OC)cc1` (stereo not drawn), the AC50 is reported as “inactive”.
For `CCOc1cccc(/C(O)=C2/C(=O)C(=O)N(Cc3cccnc3)C2c2ccco2)c1` (stereo not drawn), the AC50 was “inactive”.
`COc1ccc(CCNC(=O)C2CCN(S(=O)(=O)N3CC(C)CC(C)C3)CC2)cc1OC` (stereo not drawn) was tested, and the AC50 was “inactive”.
